# PubChem BioAssay (NCI)
# About 83,000 compounds went through this panel and 20% of them were active in at least one assay; those are over-represented in the sample as a whole.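 Each cell line was grown in a 96-well plate and treated with one concentration of compound for 48 hours. Values below 10 were considered active.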 Calls of active or inactive are those of the source.
# System: EKVX NSCLC
# Experiment: NCI-60 one-dose screen, 48 h (100 = growth as untreated, 0 = no growth, -100 = all killed)
# Conditions: 10 µM unless noted
row,SMILES,growth
1,COc1ccc(Sc2ccc3[nH]c(=O)nc(N)c3c2)cc1,95.5% (inactive)
2,CCN1C(=O)C2(Nc3ccccc3S2)c2cc(C)ccc21 (configuration not stated),103% (inactive)
3,CCOC(=O)c1cn2c3c(cc(F)cc3c1=O)C(CC)c1ccccc1C2 (configuration not stated),99.7% (inactive)
4,Cc1nn(CC(=O)O)c2c1C(=O)CC(C)(C)C2,105% (inactive)
5,O=C1/C(=C/c2ccc(Oc3ccccc3)cc2)N=C(c2ccccc2)N1CCc1cccs1,95.7% (inactive)
6,COc1cccc(C2C3=C(COC3=O)N(CCO)c3cc4c(cc32)OCO4)c1 (configuration not stated),36.2% (inactive)
7,COc1ccc2c(c1)c(=O)oc1c(C)c(OCC(C)=O)ccc12,4.14% (active)
8,CC1=C(C/C=C(\C)CCC[C@H](C)CCC[C@H](C)CCCC(C)C)C(=O)c2ccccc2C1=O,114% (inactive)
9,O=S(=O)(OCCO)c1ccccc1,103% (inactive)
10,COc1ccc(-c2nc3sccn3c2/C=C/C(=O)c2cc(OC)c(OC)c(OC)c2)cc1OC,34.3% (inactive)
11,Cc1nc(NN)c([N+](=O)[O-])c(NN)n1,112% (inactive)
12,COc1cc(/C=C2\C(=O)N(c3c(Cl)cccc3Cl)c3ccccc32)cc(OC)c1O,79.8% (inactive)
13,COc1cc(C2C3=C(COC3=O)N(CCO)c3cc4c(cc32)OCO4)cc(OC)c1O (configuration not stated),57.2% (inactive)
14,COc1ccccc1CNCCCCCCCCCCCCN1C(=O)c2ccc3c4c(ccc(c24)C1=O)C(=O)N(CCCCCCCCCCCCNCc1ccccc1OC)C3=O,109% (inactive)
15,CCCCCCCCCCCCCCCC[N+]1(C)CCOCC1,64.1% (inactive)
16,Cn1cc(C(=O)NCCC(=N)N)cc1NC(=O)CN=C(N)N,103% (inactive)
17,Nc1cccc2c(=S)c3ccccc3[nH]c12,93.6% (inactive)
18,CCN1CCN(c2nc3ccccc3c3c(=O)c4cc(F)ccc4sc23)CC1,82.8% (inactive)
19,Cc1ccc(N(CSc2ccc(Cl)cc2)CSc2ccc(Cl)cc2)cc1,17.4% (inactive)

row,SMILES,growth
1,O=C1C(Cl)=C(NCCCN2CCOCC2)C(=O)c2ccccc21,112% (inactive)
2,O=[N+]([O-])c1ccc(O)c2ncccc12,39.8% (inactive)
3,O=C(Nc1ccccc1)Oc1cccc2cccnc12,82.2% (inactive)
4,Cc1ccc(C)c2c1sc1nc3nc4sc5ccccc5n4c(=N)c3c(=O)n12,95.7% (inactive)
5,O=C(c1ccccc1)C(Br)C(Br)c1cccc([N+](=O)[O-])c1 (configuration not stated),101% (inactive)
6,COc1cc(/C=C2\C(=O)Nc3ccccc32)cc(OC)c1O,110% (inactive)
7,O=c1ccc2ccccc2o1,109% (inactive)
8,Cc1nc(-c2ccccc2)cc2c(O)c(C(=O)N/N=C/Cc3ccccc3)[nH]c(=O)c12,103% (inactive)
9,CN1CCc2cccc3c2C1Cc1ccc(O)c(O)c1-3 (configuration not stated),75.4% (inactive)
10,COc1cccc(C2C3=C(COC3=O)N(CCO)c3cc4c(cc32)CCC4)c1 (configuration not stated),27.9% (inactive)
11,COc1cc(CNCCCN2C(=O)c3ccc4c5c(ccc(c35)C2=O)C(=O)N(CCCNCc2cc(OC)c(OC)c(OC)c2)C4=O)cc(OC)c1OC,-72.9% (active)
12,O=C1C=CC(=O)N1CCCCCCCCCCN1C(=O)C=CC1=O,97.8% (inactive)
13,CCCCC/C=C\C/C=C/CCCCCCCCNC(=O)Nc1ccc([N+](=O)[O-])cc1,79.1% (inactive)
14,Clc1ccc(C2=NN(c3ccccc3)[C@H](c3cn(-c4ccccc4)nc3-c3ccccc3)C2)cc1,94.9% (inactive)
15,OB(O)c1ccccc1,108% (inactive)
16,COc1cccc2c(=O)c3c(sc12)c(NCCN(C)C)nc1ccccc13,26.2% (inactive)
17,O=C(N/N=C/c1ccc(F)cc1)c1[nH]c2ccc(I)cc2c1-c1ccccc1,5.92% (active)
18,COc1ccc(-c2nc3sc(C)cn3c2/C=C/C(=O)c2cc(OC)c(OC)c(OC)c2)cc1,34% (inactive)
